Screens as filed in PubChem BioAssay.
Shown are actives, neighbours in structure and some others; about 10% of the full set was active somewhere.
3T3 cytotox: Cytotoxic Profiling in NIH 3T3 Cell Line of Diverse Libraries Using Quantitative High-Throughput Screening. actives 4.3% (n = 94,000). AID 1345082, 2018. Potency, µM (series often up to 96.7 µM), for the others: at the highest dose activity change, negative = cytotoxicity, hits mostly inhibitors. NIH 3T3 viability, CellTiter-Glo ATP luminescence, 48-72 h; further: on the % scale 0 is the no-effect control and ±100 the full control effect; nearly all actives have a fitted effect of over 55% in size
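NIH 3T3 cells at 400 cells/well received 23 nL of compound by pintool and were incubated 48 or 72 h at 37 °C. Viability was read as ATP-coupled CellTiter-Glo luminescence.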
NPR1 antag: Natriuretic polypeptide receptor (hNpr1) antagonism - Primary qHTS; Potency, µM (highest dose often 46.3 µM), without a hit: at the highest dose activity change, negative = inhibition, usual class: inhibitors; HEK293 hNpr1 GloSensor cGMP, ANP-stimulated luminescence; actives 1.6% (n = 76,000); Atrial natriuretic peptide receptor 1 (Homo sapiens), P16066; calls by dose curve; further: on the % scale 0 is the no-effect control and ±100 the full control effect; nearly all actives have a fitted effect of over 60% in size
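HEK293 cells stably expressing human Npr1 and cGMP GloSensor pGS-40F, loaded 2 h with 2% GloSensor reagent, given compound 30 min at room temperature. Luminescence read before and 20 min after 0.1 nM hNppA.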
GPT2 inh: Primary qHTS assay for inhibitors of Glutamate pyruvate transaminase 2 (GPT2) | Recombinant GPT2, coupled pyruvate oxidase/HRP Amplex Red fluorescence | AID 1671188, 2021 | Potency, µM (series often up to 57.7 µM), inactives show at the top dose activity change, negative = inhibition, most hits filed as inhibitors | actives 0.25% (n = 100,000); further: on the % scale 0 is the no-effect control and ±100 the full control effect; nearly all actives have a fitted effect of over 60% in size
Target sequence (Q8TD30 whole entry, looked up): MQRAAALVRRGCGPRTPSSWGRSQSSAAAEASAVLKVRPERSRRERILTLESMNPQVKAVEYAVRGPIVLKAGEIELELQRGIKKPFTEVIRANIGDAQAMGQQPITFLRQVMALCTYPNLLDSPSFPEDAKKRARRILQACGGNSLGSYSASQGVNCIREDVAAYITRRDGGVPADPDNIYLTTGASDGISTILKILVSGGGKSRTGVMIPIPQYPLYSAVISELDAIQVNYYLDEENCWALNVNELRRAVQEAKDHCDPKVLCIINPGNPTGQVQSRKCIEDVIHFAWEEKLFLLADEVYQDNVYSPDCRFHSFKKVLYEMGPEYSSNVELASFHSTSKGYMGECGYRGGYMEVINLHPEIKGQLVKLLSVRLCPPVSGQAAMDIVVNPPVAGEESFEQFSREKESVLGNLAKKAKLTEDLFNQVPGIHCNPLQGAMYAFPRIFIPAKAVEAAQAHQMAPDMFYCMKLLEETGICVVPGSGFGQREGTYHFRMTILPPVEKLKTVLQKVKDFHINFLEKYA
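GPT2 10ng/uL, a-KG 250uM, L-Ala 2mM, HEPES pH7.5 + 0.0001% Tween; 30 min RT. Then Amplex mix (PO/HRP/ThPP), 30 min RT dark, fluorescence. AOA 50uM used as positive control.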
HEK293 tox: Cytotoxic Profiling in HEK 293 Cell Line of Diverse Libraries Using Quantitative High-Throughput Screening | HEK 293 viability, ATP luminescence (CellTiter-Glo), 48-72 h | Potency, µM (top dose mostly 115 µM), inactives show top-dose activity change, negative = cytotoxicity, usual class: inhibitors | actives 6.6% (n = 94,000) | AID 1345083, 2018; further: on the % scale 0 is the no-effect control and ±100 the full control effect; nearly all actives have a fitted effect of over 60% in size
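Cells seeded first (HEK 293, 250 cells/well), then compound added by pintool. Incubation ran 48 or 72 hr at 37 degree Celsius. CellTiter-Glo was added and luminescence imaged after 10 min at room temperature.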
FLuc inh: Firefly luciferase inhibition profiling of diverse chemical library using quantitative high-throughput screening; Potency, µM (titrated, usually from 115 µM), usual class: inhibitors; AID 1347043, 2019; actives 2.5% (n = 76,000); purified P. pyralis luciferase, luminescence, biochemical; further: on the % scale 0 is the no-effect control and ±100 the full control effect; nearly all actives have a fitted effect of over 65% in size
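FLuc 10nM, D-luciferin 10uM, ATP 10uM, Mg acetate 10mM, Tris acetate pH 7.5, Tween/BSA; cpd qHTS; enzyme added last; CCD luminescence.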
NPR1 antag cnf: Natriuretic polypeptide receptor (hNpr1) antagonism - Confirmation. shares compounds with NPR1 antag. HEK293 hNpr1 cGMP GloSensor luminescence, ANP-stimulated. Potency, µM (top dose mostly 57.6 µM), without a hit: at the top dose activity change, negative = inhibition, usual class: inhibitors. actives 76% (n = 1,400); calls by dose curve; further: nearly all actives have a fitted effect of over 70% in size
NPR2 antag: Natriuretic polypeptide receptor (hNpr2) antagonism - Subtype selectivity assay; HEK293 hNpr2 GloSensor cGMP luminescence, CNP-stimulated; actives 67% (n = 1,400); shares compounds with NPR1 antag; AID 1347046, 2019; Potency, µM (series often up to 57.6 µM), inactives show at the highest dose activity change, negative = inhibition, actives largely listed as inhibitors; calls by dose curve; further: nearly all actives have a fitted effect of over 70% in size
FLuc inh counter: Natriuretic polypeptide receptor (hNpr1) antagonism - Confirmation firefly luciferase (FLuc) inhibition counterscreen; shares compounds with NPR1 antag; actives 0.7% (n = 1,400); purified FLuc enzyme, luminescence, Km substrate; Potency, µM (titrated, usually from 57.6 µM), without a hit: top-dose activity change, negative = inhibition, usual class: inhibitors; AID 1347047, 2019; further: series mostly up to about 58 µM; 0% is about no effect
GloSensor ctrl: Natriuretic polypeptide receptor (hNpr1) antagonism - Counterscreen GloSensor control cell line; shares compounds with NPR1 antag; HEK293 GloSensor cGMP, SNP-stimulated, luminescence; Potency, µM (titrated, usually from 57.6 µM), for inactives: top-dose activity change, negative = inhibition, hits mostly inhibitors; actives 69% (n = 1,400); AID 1347051, 2019; calls by dose curve; further: on the % scale 0 is the no-effect control and ±100 the full control effect; nearly all actives have a fitted effect of over 70% in size
The depositor's hits bear a star; [ ] = another dose, or the depositor's remark. Unless noted, the call rests on the fitted dose curve; in most records, active means well fitted curve in the direction sought with a large enough effect; inconclusive means small, poorly fitted or top-dose-only effect, or another doubt; inactive means no such curve, though single readings can be large; an effect the other way counts as inactive or inconclusive. Potency means the concentration at half of the fitted maximal effect.

`CC(C)(C)OCC1CN(Cc2ccccc2)[S+](=O)([O-])c2cnccc2O1` (centres undefined) gave 3T3 cytotox -29%[46.1 µM], GPT2 inh inconclusive and HEK293 tox inconclusive.
`O=C(N[C@H]1CCN2C(=O)c3cc(-c4ccccc4)ccc3NC(=O)[C@H]12)c1cccs1` gave 3T3 cytotox -17%[174 µM], NPR1 antag -17%[70.6 µM], GPT2 inh -1%[88.5 µM], HEK293 tox -23%[172 µM] and FLuc inh inactive.
Screening CCOc1ccccc1C(=O)N1CCc2[nH]nc(C(=O)NCCCc3ccccc3)c2C1 returned 3T3 cytotox inconclusive, NPR1 antag inconclusive, GPT2 inh inactive, HEK293 tox 22µM*, FLuc inh inactive, NPR1 antag cnf 24µM*, NPR2 antag inconclusive, FLuc inh counter 4% and GloSensor ctrl 19µM*.
For Cc1ccc(NC(=O)COc2ccc(-c3nnc4n3CCCC4)cc2)cc1F the results were 3T3 cytotox inconclusive, NPR1 antag -7%, GPT2 inh 3%, HEK293 tox -7% and FLuc inh inactive.
`O=C(c1cc(F)ccc1F)N1CCC(Cc2nc(-c3ccccc3)no2)CC1` gave 3T3 cytotox inconclusive, NPR1 antag 5.6µM*, GPT2 inh inactive, HEK293 tox inconclusive, FLuc inh inactive, NPR1 antag cnf 7.7µM*, NPR2 antag 9.7µM*, FLuc inh counter -15% and GloSensor ctrl 8.6µM*.
`O=C(Nc1ccc(Cl)cc1)N1CCN(CCn2nc3n(c2=O)CCCC3)CC1` gave 3T3 cytotox -17% and HEK293 tox 4%.
Screening CC(C)S(=O)(=O)N1CC(Oc2ccc(-c3noc(-c4cccnc4)n3)cc2)C1 returned 3T3 cytotox -24%, NPR1 antag 1.4µM*, GPT2 inh -11%, HEK293 tox inconclusive, FLuc inh inactive, NPR1 antag cnf 22µM*, NPR2 antag inconclusive, FLuc inh counter -14% and GloSensor ctrl 22µM*.
For COCCNC(=O)[C@@H]1CCC[C@@H](NCc2cccnc2)CN(C)C(=O)C1 the results were 3T3 cytotox inactive, NPR1 antag 5%[70.6 µM], GPT2 inh -2%[88.5 µM], HEK293 tox inactive and FLuc inh inactive.
`CC(C)c1ccc(CC(=O)N2CCCc3ncc(C(=O)N(C)c4ccccc4)cc32)cc1` gave 3T3 cytotox inconclusive, NPR1 antag inconclusive, GPT2 inh -9%[88.5 µM], HEK293 tox inconclusive, FLuc inh inactive, NPR1 antag cnf 35µM*, NPR2 antag 44µM*, FLuc inh counter 0%[86.2 µM] and GloSensor ctrl 44µM*.
Cc1ccccc1C(=O)N1CCN(C(=O)c2nnn3c2COC(c2ccc(Cl)cc2)C3)CC1 (centres undefined) was read as 3T3 cytotox inconclusive, NPR1 antag inconclusive, GPT2 inh inactive, HEK293 tox inconclusive, FLuc inh inactive, NPR1 antag cnf 27µM*, NPR2 antag inconclusive, FLuc inh counter 1% and GloSensor ctrl inconclusive.
`Cc1noc2c(-c3cccnc3NCc3cccnc3)cc(-c3ccccc3)nc12` gave 3T3 cytotox inconclusive, NPR1 antag 6%[70.6 µM], GPT2 inh inconclusive, HEK293 tox inconclusive and FLuc inh inactive.
Screening COc1ccc(C(=O)N2CCn3c(nn(-c4ccc(Cl)cc4)c3=O)C2)cc1 returned 3T3 cytotox -20%, GPT2 inh -14%, HEK293 tox -11%, NPR1 antag cnf inconclusive, NPR2 antag 22µM*, FLuc inh counter 0% and GloSensor ctrl 27µM*.
Screening COc1ccc(C2Cn3cnc(C(=O)N4CCC(C(=O)NCc5ccccn5)CC4)c3CO2)cc1 (centres undefined) returned 3T3 cytotox inactive, NPR1 antag -15%, GPT2 inh inactive, HEK293 tox 5% and FLuc inh inactive.
O=C(c1ccccc1F)N1CCN(C(=O)c2nnn3c2COC(c2ccc(Cl)cc2)C3)CC1 (centres undefined) was read as 3T3 cytotox inconclusive, NPR1 antag 14µM*, GPT2 inh 2%, HEK293 tox inconclusive, FLuc inh inactive, NPR1 antag cnf 27µM*, NPR2 antag inconclusive, FLuc inh counter 2% and GloSensor ctrl inconclusive.
`O=C(c1ccc(C(F)(F)F)cc1)N1CCC2(CNc3ccccc3[S+](=O)([O-])N2)C1` (centres undefined) gave 3T3 cytotox inconclusive, NPR1 antag inconclusive, GPT2 inh inactive, HEK293 tox inconclusive, FLuc inh inactive, NPR1 antag cnf 22µM*, NPR2 antag inconclusive, FLuc inh counter -2% and GloSensor ctrl 17µM*.
